Results on 29 compounds are retold here after PubChem BioAssay (NCATS).

Where “and” joins values, the source holds several entries; their conditions need not be identical. Identical values can stand only once. Records with an inconclusive call do not appear. Calls of active or inactive are those of the source. The call rests on the fitted dose curve; in most records, active means well fitted activation curve with a large enough effect; inconclusive means small, poorly fitted or top-dose-only effect; inactive means no such curve, though single readings can be large or run the other way.
Potency means the concentration at half of the fitted maximal effect.

The target in the test is Cellular tumor antigen p53 (Homo sapiens) (UniProt P04637). As to the kind of experiment: Primary qHTS for small molecule compounds that upregulate eGFP-tagged delta133p53alpha (in N-terminal) cells. (AID 2060322). Further: nearly all actives have a fitted effect of over 75% in size.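 On activation: cells pre-induced with doxycycline then dosed without doxycycline; series mostly up to about 56 µM; 0% = DMSO vehicle and 100% = reference activator.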 The settings on record: NCI-H358 eGFP-delta133p53alpha fluorescence, 24 h; activation: stronger effect = higher value. In outline: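 NCI-H358 cells pre-induced 24 h with 10 ng/ml doxycycline for eGFP-delta133p53alpha, plated dox-free and exposed 24 h at 37C to titrated compounds. Fixed, Hoechst-stained; gated GFP peak intensity by laser scanning cytometry, normalized to DMSO (0%) and 57.5 uM 5-azacytidine (100%).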
Chain of Cellular tumor antigen p53 (Homo sapiens) (P04637 whole entry, looked up): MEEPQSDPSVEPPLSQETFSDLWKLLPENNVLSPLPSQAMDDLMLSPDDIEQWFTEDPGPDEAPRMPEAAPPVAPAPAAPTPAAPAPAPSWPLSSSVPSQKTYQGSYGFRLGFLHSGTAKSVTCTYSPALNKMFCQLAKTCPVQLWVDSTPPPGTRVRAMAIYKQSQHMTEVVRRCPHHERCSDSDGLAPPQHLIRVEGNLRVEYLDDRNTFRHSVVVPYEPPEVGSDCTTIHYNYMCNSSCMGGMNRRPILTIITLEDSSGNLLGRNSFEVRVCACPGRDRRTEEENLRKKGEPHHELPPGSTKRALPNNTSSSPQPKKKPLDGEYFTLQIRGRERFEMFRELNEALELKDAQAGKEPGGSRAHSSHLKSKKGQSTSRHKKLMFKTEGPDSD
As to `Clc1ncoc1-c1c[nH]c2ccccc12`, the activation is 11.5% (inactive). Same read-out and setting: as for `O=C(Nc1ccccc1)N1CCN(Cc2ccc3ccccc3n2)CC1`, the figure is 8.59% (inactive). Take `N[C@@H](CCNCc1ccc(Cl)cc1)C(=O)N1CCCCC1`: the activation is 1.91% (inactive).

In the case of `O=C(C1CCCCC1)N(CCN1CCN(c2ccccc2O)CC1)c1ccccn1`, the activation is -3.34% (inactive). The same measure, in the same setting: to `COc1ccc2c(c1O)OC[C@H]1c3ccc(O)cc3O[C@@H]21` belongs -14.5% (inactive); to `COc1ccc(-c2ccn(CC[C@](C)(C(=O)NO)S(C)(=O)=O)c(=O)c2)c(F)c1`, -16.3% (inactive); to `COc1ccc(-c2cc3onc(-c4ccncc4)c3c(=O)n2C)cc1`, -6.68% (inactive).

With `CC[C@H](CO)Nc1nc(NCc2ccc(-c3ccccn3)cc2)c2ncn(C(C)C)c2n1`, the Potency is 0.536 µM (active). Take `CC1(NC(=O)c2ccc(C#Cc3cccc(F)c3)cn2)COC1`: the activation was -11.9% (inactive). Turning to `CN(C)c1ccc2c(c1)OC(N)=C(C#N)C2c1cccc(C(F)(F)F)c1` (centres undefined), the Potency was 0.953 µM (active). With `O=C(O)c1cn(C2CC2)c2cc(N3C[C@@H]4C[C@H]3CN4)c(F)cc2c1=O`, the activation was 11.7% (inactive).

Consider `CCCCNC(=O)[C@@H]1Cc2ccccc2N1C(=O)[C@@H](N)CC`, for which the activation was -9.55% (inactive).

In the case of `CCOC(=O)C1=C(N)Oc2ccc(Cl)cc2C1C(C#N)C(=O)OCC` (centres undefined), the Potency was 23.9 µM (active). Turning to `Cn1cnc(-c2nccc3c(=O)[nH]c(OCCCC(F)(F)F)nc23)c1`, the activation was -13.4% (inactive). The same measure, in the same setting: to `CCOC(=O)c1cccc(CNc2ccc(N(C)C(=O)Nc3ccccc3)cc2)c1` belongs -12.9% (inactive); to `COCCN(C(=O)c1cc(OC)c(OC)c(OC)c1)c1nc(-c2ccccc2)cs1`, 19.1% (inactive); to `C=CC(=O)N1CCN(C(=O)CNc2cc(-c3ccccc3Cl)c(Cl)cc2OC)CC1`, 8.59% (inactive). Same read-out and setting: as for `COC(=O)N1CCN(Cc2cccc(NC(=O)Nc3ccc(C)nc3)c2F)CC1`, the figure is 4.35% (inactive) and -6.68% (inactive); as for `COC(=O)c1ccc(O[C@@H]2O[C@H](CO)[C@@H](O)[C@H](O)[C@H]2O)c(OC)c1`, -13.4% (inactive).

With `COc1ccnc(CCc2nc3ncccc3[nH]2)c1`, the activation is -5.73% (inactive). The same measure, in the same setting: to `COc1ccc(CCO[C@@H]2CCCC[C@H]2N2CC[C@@H](O)C2)cc1OC` belongs -0.477% (inactive); to `CC1(C)CCC2(C(=O)OC3OC(CO)C(O)C(O)C3O)CCC3(C)C(=CCC4C5(C)CCC(O)C(C)(C(=O)O)C5CCC43C)C2C1O` (centres undefined), 3.57% (inactive).

Consider `Cn1cc(Nc2cnccc2C(=O)O)c2cccnc21`, for which the activation was 4.33% (inactive). In the case of `O=C(CCCCCCC(=O)Nc1ccccc1)NO`, the activation was 17.7% (inactive) and 26.7% (inactive).

On to `CCOC(=O)C1=C(N)Oc2ccc(Br)cc2C1C(C#N)C(=O)OCC` (centres undefined), for which the Potency is 30.1 µM (active). Turning to `Fc1ccc(N2CCN(CCC3OCCc4ccccc43)CC2)cc1` (centres undefined), the activation is -6.21% (inactive). The same measure, in the same setting: as for `COc1ccc(NC(=O)c2ccc(-c3ccc(C(N)=O)cc3C)cc2)cc1N1CCN(C)CC1`, the figure is 1.43% (inactive); as for `CC(C)(C)Nc1nc(Nc2ccc(C(N)=O)cc2)cc(N)c1C#N`, 11% (inactive); as for `Cc1ccccc1C#Cc1ccc(CCC(=O)O)cc1`, 4.3% (inactive).
